IL-1B inflam inh: inflammasome signaling inhibition, IL-1 beta readout | THP-1 LPS/ATP IL-1B secretion, AlphaLISA, 16 h; active compounds read low | activity change, % at 57.5 µM | 4.7% of 360,000 active | AID 743279; in the data active = activity change below about -50%; inconclusive = mostly about -30% to -49%; also: % is scaled to controls: 0 for no effect and ±100 for the full control effect
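THP-1 cells pretreated 1 hr with compounds (up to 57.5 uM final), then stimulated with LPS (250 ng/mL final) plus ATP (1.25 mM final); secreted IL-1B measured by AlphaLISA after 16 hr, decreased signal indicating inhibition.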
TDP1 cell CPT: DT40-hTDP1 cell growth loss with CPT; chicken DT40 Tdp1-/-;hTDP1 cells + 20 nM CPT, ATP luminescence, 48 h; Potency, µM (highest dose often 46.2 µM), without a hit: top-dose activity change, negative = growth inhibition, most hits filed as inhibitors; 12% of 420,000 active; also: potency is read from the fitted curve at half-maximal effect; % is scaled to controls: 0 for no effect and ±100 for the full control effect; nearly all actives have a fitted effect of over 55% in size
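Chicken DT40 Tdp1-/- cells stably complemented with human TDP1 were seeded at 400 cells/well in medium containing 20 nM camptothecin, exposed to pin-transferred compounds, and grown at 37 °C for at least 48 hr. Viability was read as ATP luminescence.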
BCR signal inh: chronic active BCR signaling inhibition; ABC-DLBCL IkBa-CBG/CBR reporter, luminescence ratio, 4 h; Potency, µM (series often up to 46.1 µM), for the others: top-dose activity change, negative = inhibition, usual class: inhibitors; 0.05% of 340,000 active; AID 493014; active = well fitted inhibition curve with a large enough effect in the signal ratio, with a control signal flat, not every such curve was filed as active; inconclusive = small, poorly fitted or top-dose-only effect, or effect the other way, or a change in a side signal; the % refers to the signal ratio;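 also: potency is read from the fitted curve at half-maximal effect; plate controls were basal doxycycline-induced cells for no effect and cells given 10 µM MG132 for full effect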
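Compounds up to 46 uM were incubated four hours with TMD8 cells whose green CBG68 luciferase is fused to IkappaBalpha; red CBR luminescence normalised the signal, and concentration-effect curves were fitted to fusion, red and ratio data.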
MCF10A rereplic: DNA re-replication induction in MCF 10a cells; MCF 10A DNA re-replication, Hoechst nuclear intensity, 48 h; Potency, µM (series often up to 46.1 µM), for the others: at the highest dose activity, positive = re-replication, actives largely listed as activators; 2.9% of 350,000 active; also: potency is read from the fitted curve at half-maximal effect; % of control where 0% means no effect; nearly all actives have a fitted effect of over 50% in size
SW480 rereplic: inducers of DNA re-replication in SW480 colon cancer cells. SW480 DNA re-replication, Hoechst DNA content imaging, 48 h. Potency, µM (highest dose often 46.1 µM), for inactives: at the top dose re-replication activation, most hits filed as activators. 1.8% of 340,000 active. AID 624297; also: potency is read from the fitted curve at half-maximal effect; % of control where 0% means no effect; nearly all actives have a fitted effect of over 55% in size
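Compounds, transferred as 23 nL by pin tool, were incubated with cells for 48 hr; DNA content per nucleus was then quantified by Hoechst staining and fluorescence plate imaging.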
TDP1 cell noCPT: qHTS for Inhibitors of human tyrosyl-DNA phosphodiesterase 1 (TDP1): qHTS in cells in absence of CPT; AID 686978, 2013; 15% of 420,000 active; Potency, µM (titrated, usually from 46.2 µM), inactives show at the highest dose activity change, negative = growth inhibition, hits mostly inhibitors; DT40 Tdp1-/- hTDP1 cells, no CPT, ATP luminescence, 48 h; also: potency is read from the fitted curve at half-maximal effect; % is scaled to controls: 0 for no effect and ±100 for the full control effect; nearly all actives have a fitted effect of over 55% in size
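Luminescent ATP content (CellTiter-Glo) served as the growth readout. Knockout chicken DT40 cells expressing human TDP1 were exposed to compounds without camptothecin for a minimum 48 hr at 37 °C.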
Numbers without * were called inactive; [ ] = another dose, or the depositor's remark. Only some compounds are listed: those with a hit (about 19% of all), similar ones and a draw of the others. Unless noted, calls follow the shape of the dose curve; as a rule, active = well fitted curve in the direction sought with a large enough effect; inconclusive = small, poorly fitted or top-dose-only effect, or another doubt; inactive = no such curve, though single readings can be large; an effect the other way counts as inactive or inconclusive.

Screening O=C(Nc1ccc(F)c(Cl)c1)c1csc([C@H]2C[C@H](O)[C@@H](CO)O2)n1 returned IL-1B inflam inh -6.9, TDP1 cell CPT 20.6µM* and TDP1 cell noCPT inconclusive.
For Cc1ccc(-n2c(=O)c3c(c4cc(C)ccc4n3C)n(CC(=O)N3CCCC3)c2=O)cc1 the results were TDP1 cell CPT -16.1% and TDP1 cell noCPT inconclusive.
`COc1ccccc1N1CCN(C(=O)COc2cccc3ccccc23)CC1` gave IL-1B inflam inh -26.0, TDP1 cell CPT 23.1µM*, BCR signal inh inconclusive, MCF10A rereplic 17.0%, SW480 rereplic 1.5% and TDP1 cell noCPT inconclusive.
OC[C@]1(O)OC[C@@H](O)[C@H](O)[C@@H]1O was read as TDP1 cell CPT -27.4% and TDP1 cell noCPT 0.4%.
Screening Cc1ccc(/C=C/C(=O)Nc2ccccc2C(N)=O)cc1 returned IL-1B inflam inh inconclusive, TDP1 cell CPT 20.6µM*, BCR signal inh inconclusive, MCF10A rereplic inconclusive, SW480 rereplic -1.1% and TDP1 cell noCPT inconclusive.
For COc1cc(CN(C(=O)c2cccc(C)c2)c2ccccn2)cc(OC)c1OC the results were TDP1 cell CPT 13µM* and TDP1 cell noCPT 13µM*.
Screening COc1ccc(-c2nc(CN3CCC(C(=O)NCCc4ccccc4)CC3)c(C)o2)cc1OC returned TDP1 cell CPT -28.9% and TDP1 cell noCPT inconclusive.
CCCCOP(=O)(OCCCC)C(Nc1ccccc1)c1ccc2c(c1)OCO2 (configuration not stated) was read as IL-1B inflam inh -28.2, TDP1 cell CPT inconclusive, BCR signal inh 5.2%, MCF10A rereplic inconclusive, SW480 rereplic -59.8% and TDP1 cell noCPT 13µM*.
For O=C(C1CCCN(S(=O)(=O)c2ccc(Br)s2)C1)N1CCCCCC1 (configuration not stated) the results were IL-1B inflam inh -5.8, TDP1 cell CPT 20.6µM*, MCF10A rereplic 8.3%, SW480 rereplic inconclusive and TDP1 cell noCPT 14.6µM*.
Screening CC(C)OC(=O)C1C(=O)CC(C)(O)C(C(=O)OC(C)C)C1c1cccc([N+](=O)[O-])c1 (configuration not stated) returned IL-1B inflam inh -9.9, TDP1 cell CPT -0.7%, BCR signal inh 20.7%, MCF10A rereplic 1.5%, SW480 rereplic -1.5% and TDP1 cell noCPT -6.0%.
Cc1cccc(S(=O)(=O)N2CCN(c3nc(-c4cccs4)nc4ccccc34)CC2)c1 was read as TDP1 cell CPT -9.5% and TDP1 cell noCPT -12.7%.
`O=C(c1ccccc1)c1ccc2ccccc2c1` gave IL-1B inflam inh -8.6, TDP1 cell CPT -10.2%, MCF10A rereplic inconclusive, SW480 rereplic -7.2% and TDP1 cell noCPT -20.1%.
COc1ccccc1/C=C\C(=O)NCC(=O)N/N=C(/C)c1cccc([N+](=O)[O-])c1 was read as IL-1B inflam inh 68.3, TDP1 cell CPT inconclusive, BCR signal inh inconclusive, MCF10A rereplic 13.4%, SW480 rereplic -0.8% and TDP1 cell noCPT inconclusive.
Screening COC(=O)Cc1ccc(N(Cc2ccccc2F)S(=O)(=O)c2ccc(C)cc2)cc1 returned IL-1B inflam inh 21.6, TDP1 cell CPT 20.6µM*, BCR signal inh 2.1%, MCF10A rereplic 0.9%, SW480 rereplic inconclusive and TDP1 cell noCPT 18.4µM*.
For O=C(COC(=O)c1ccccc1F)NC1CCCC1 the results were IL-1B inflam inh 7.0, TDP1 cell CPT 2.0%, BCR signal inh 4.6%, MCF10A rereplic -8.8%, SW480 rereplic -0.1% and TDP1 cell noCPT -11.5%.
For CN(C)c1ccc(CC2CCc3ccccc32)cc1 (configuration not stated) the results were TDP1 cell CPT inconclusive and TDP1 cell noCPT -10.1%.
`CC(C)Oc1ccc(CNC(=O)c2ccc3nc(SCc4ccc(F)cc4)n(C)c3c2)cc1` gave TDP1 cell CPT -19.1% and TDP1 cell noCPT inconclusive.
For COc1cccc(CCc2nc3ccccc3c(=O)n2N)c1 the results were IL-1B inflam inh -7.4, TDP1 cell CPT inconclusive, MCF10A rereplic 14.8%, SW480 rereplic -16.5% and TDP1 cell noCPT 20.6µM*.
For Cc1nc(CNC(=O)c2cc(COc3ccc(F)cc3Cl)on2)cs1 the results were IL-1B inflam inh inconclusive, TDP1 cell CPT inconclusive, BCR signal inh -6.6%, MCF10A rereplic inconclusive, SW480 rereplic -21.0%[1.84 µM] and TDP1 cell noCPT inconclusive.
Screening CCOc1ccc(NC(=S)NC(=O)/C=C/c2ccc(C)cc2)c([N+](=O)[O-])c1 returned IL-1B inflam inh -2.1, TDP1 cell CPT 14.6µM*, BCR signal inh 4.4%, MCF10A rereplic inconclusive, SW480 rereplic 11.7% and TDP1 cell noCPT 13µM*.
Screening COc1ccc(/C=N/NC(=O)c2[nH]nc3c2CCc2ccccc2-3)cc1OC returned IL-1B inflam inh 116.2, TDP1 cell CPT 6.51µM*, BCR signal inh inconclusive, MCF10A rereplic 5.17µM*, SW480 rereplic inconclusive and TDP1 cell noCPT 2.59µM*.
COc1cc(NC(=O)CNC(=O)Cn2c(C)cc3ccccc3c2=O)cc(OC)c1OC was read as IL-1B inflam inh 42.3, TDP1 cell CPT 13µM*, BCR signal inh 3.0%, MCF10A rereplic -32.2%, SW480 rereplic -27.4% and TDP1 cell noCPT 14.6µM*.
For Cc1cccc(-n2c(C)nc3c(cnn3-c3ccc(F)cc3)c2=O)c1 the results were IL-1B inflam inh inconclusive, TDP1 cell CPT 18.4µM*, BCR signal inh 3.6%, MCF10A rereplic 0.4%, SW480 rereplic -0.2%[9.22 µM] and TDP1 cell noCPT 9.2µM*.
`COc1ccc(CC(=O)N2CCN(c3ccccn3)CC2)cc1` gave IL-1B inflam inh 7.1, TDP1 cell CPT -11.5%, BCR signal inh 1.2%, MCF10A rereplic -7.1%, SW480 rereplic -8.1% and TDP1 cell noCPT -22.8%.
For Cc1ccccc1/C=C1\CCCc2ccccc2C1=O the results were IL-1B inflam inh 0.0, TDP1 cell CPT -21.1%, BCR signal inh -9.6%, MCF10A rereplic inconclusive, SW480 rereplic 18.3% and TDP1 cell noCPT -26.4%.
Screening COc1ccc(-c2nc(S(=O)(=O)c3ccc(Cl)cc3)c(NCc3ccccc3)o2)cc1 returned TDP1 cell CPT 16.4µM* and TDP1 cell noCPT inconclusive.
COc1ccc(CNC(=O)C2(C)Cc3c(-c4cccc(C(N)=O)c4)ccnc3O2)cc1OC (configuration not stated) was read as IL-1B inflam inh 5.5, TDP1 cell CPT -4.2% and TDP1 cell noCPT inconclusive.
